In the library only some 19% were active in any assay of this set; here they are far more common.
MARV entry inh: Marburg virus entry inhibition; Marburg virus pseudotyped entry inhibition, cell reporter; Potency, µM (titrated, usually from 37.8 µM), hits mostly inhibitors; 300,000 tested, 1.8% active; AID 540276; calls by dose curve; tested in HEK293 cells
Pf growth 96h: P. falciparum growth inhibition at 96 hours; P. falciparum luciferase reporter growth, 96 h; Potency, µM (top dose mostly 28.7 µM), actives largely listed as inhibitors; 320,000 tested, 6.9% active; AID 504834
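Readout is luminescence from an integrated firefly luciferase in P. falciparum. Red cells, 2% hematocrit and 0.05% parasitemia final, were cultured with compound through two parasite generations (96 hours) at 37 C, 5% CO2.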
LASV entry inh: blocks Lassa virus binding to or entry into cells | Lassa virus pseudotype entry inhibition, cell reporter | Potency, µM (doses to about 37.9 µM), hits mostly inhibitors | 300,000 tested, 1.2% active | AID 540256; calls by dose curve; tested in HEK293 cells; note: nearly all actives have a fitted effect of over 50% in size
Pf growth 48h: inhibits P. falciparum growth in the first generation, 48 h | P. falciparum luciferase growth in erythrocytes, 48 h | Potency, µM (top dose mostly 28.7 µM), most hits filed as inhibitors | 310,000 tested, 5.9% active | AID 504832
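Erythrocytes infected with P. falciparum carrying an integrated firefly luciferase reporter (2% hematocrit, 0.1% parasitemia final) were exposed to compounds in RPMI 1640 with 0.5% Albumax at 37 C, 5% CO2. Growth inhibition was scored as reduced luminescence.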
Shiga inhibitor: blocks Shiga toxin action in Vero cells | 290,000 tested, 9.2% active | Vero cells, Shiga toxin protein synthesis inhibition reporter | inhibition, % at 38.7 µM; in the data active = inhibition mostly above about 28%, no sharp cut-off; inactive = mostly below about 43%
Cycloheximide cs: counter-screen for Shiga toxin inhibitors: cycloheximide protein synthesis inhibition; cell reporter, cycloheximide protein synthesis inhibition counterscreen; max response, %; 300,000 tested, 12% active; in the data active = max response mostly above about 13%, no sharp cut-off; inactive = mostly below about 14%; note: read at 38.3 µM for the half of the compounds with a filed dose
Hits are given with their value; . = inactive; ? = inconclusive; / = no result given; + = active, no number; [ ] = another dose, or the depositor's remark. Unless noted, calls come from the whole dose curve; as a rule, active = well fitted inhibition curve with a large enough effect; inconclusive = small, poorly fitted or top-dose-only effect, or another doubt; inactive = no such curve, though single readings can be large or run the other way.

SMILES	MARV entry inh	Pf growth 96h	LASV entry inh	Pf growth 48h	Shiga inhibitor	Cycloheximide cs
Cc1cccc(-n2ccnc2CN2CCN(C3CCCC3)C(CCO)C2)c1 (stereo not given)	/	6.6µM	/	.	.	.
CCOC(=O)C1(C)NC(c2cccs2)C2C(=O)N(c3ccc(C)cc3)C(=O)C21 (stereo not given)	.	.[5.75 µM]	?	.	.	.
O=C(NC1=NCCS1)c1sc2cc(F)ccc2c1Cl	?	.	?	.	96	77
Cc1ccc(Cl)cc1N1CCN(Cc2nnnn2Cc2ccco2)CC1	.	8.3µM	?	.	.	.
O=C(Nc1ccc(Cl)c(Cl)c1)Nc1cc(C(=O)NC2CC2)ccc1Cl	/	?	/	13µM	.	.
CC(C)n1cc(CN2CCC(C(=O)Nc3cccc(-c4cscn4)c3)CC2)cn1	/	?	/	.	.	.
CCCC(=O)Nc1ccc(Cl)c(NC(=O)c2ccc([N+](=O)[O-])cc2Cl)c1	?	?	.	.	.	.
Cc1cc2ncc(-c3ncc(C(F)(F)F)cc3Cl)cn2n1	?	.	?	.	.	15
Cc1csc(N/N=C/c2ccccn2)n1	?	?	?	.	.	.
O=C(Nc1cccc(NC(=O)c2cccs2)c1)c1ccc(Br)cc1	.	.	.	.	.	.
NC(N)=N/N=C/c1ccc2cccc(OCc3ccccc3)c2n1	?	?	?	?	.	.
Cc1ccc(-c2cnc(NCc3ccc(C(F)(F)F)cc3)n2C)cc1	.	/	.	/	/	/
CC(=O)C(Sc1nc(N(C)C)nc(N(C)C)n1)C(=O)Nc1ccccc1 (stereo not given)	.	.	.	.	.	.
Nc1c(-c2cccs2)cnn1-c1nc(-c2ccc(F)cc2)cs1	.	.	.	.	44	17
CCCc1nc2ccccc2[nH]1	.	?	.	/	.	.
COC(=O)c1cc2c(ccn2-c2ccc(F)cc2)n1CC(=O)N1CCN(C(=O)c2ccco2)CC1	.	.	?	?	.	.
CC(=O)c1cccc(NC(=S)NC(=O)c2ccccc2)c1	?	.	.	.	103	46
Cc1ccc(S(=O)(=O)N2CCCC2CNC(=O)C(=O)Nc2ccc(F)cc2)cc1 (stereo not given)	.	?	5µM	?	/	/
Cc1cc(C)c(S(=O)(=O)N2CCOC2CNC(=O)C(=O)NCCCN2CCOCC2)c(C)c1 (stereo not given)	.	?	.	.	80	35
COc1ccccc1C(=O)Nc1ccnn1C1CCN(C(=O)c2ccoc2)CC1	.	/	.	/	/	/
Cc1nc2ccc(NC(=O)c3ccc([N+](=O)[O-])cc3)cc2s1	?	.	.	.	.	.
CCCC(=O)Nc1ccc2oc(-c3ccc(OC)c(Br)c3)nc2c1	?	?	.	?	.	21.5
Oc1cccc2ccc(/C=C/c3cccs3)nc12	?	.	?	/	68	36
S=C(NC1CCCCC1)N1CCc2ccccc2C1	?	.	.	.	+	38.1
COc1ccccc1NC(=O)CSc1nnc(-c2ccc(C)cc2)o1	.	?	?	.	.	41
SMILES	MARV entry inh	Pf growth 96h	LASV entry inh	Pf growth 48h	Shiga inhibitor	Cycloheximide cs
O=C(Nc1ccc(Br)cc1)c1cccc(C(=O)Nc2ccc(Br)cc2)c1	/	/	.	/	/	/
CCOc1ccc(-c2nnc(-c3ccncc3)o2)cc1OCC	?	.	.	.	.	.
COc1ccc(Cc2nnc(NC(=O)C3CCCO3)s2)cc1 (stereo not given)	.	?	.	.	.	24
Cc1cc(C)n2nc(CNC(=O)c3c(F)cccc3F)nc2n1	?	/	.	/	/	/
CCOC(=O)N1CCN(C(=O)c2oc(=O)c3ccccc3c2-c2ccc(C)cc2)CC1	.	.	/	/	.	.
O=C(O)CSc1cc(C(=O)c2cc(F)ccc2O)cn2c(=O)c3c(-c4ccccc4)csc3nc12	/	?	/	8.28µM	.	.
CCCC[C@@H]1CCCO[C@@](C(=O)NCc2cc(C)n(C)n2)(C(F)(F)F)C1	/	/	/	/	.	.
O=[N+]([O-])c1ccc2nc(C(O)C(O)c3nc4ccc([N+](=O)[O-])cc4[nH]3)[nH]c2c1 (stereo not given)	.	?	?	.	/	22

Source: PubChem
